# In PubChem BioAssay AID504863 (Sanford-Burnham Center for Chemical Genomics, 2011):
# The other results are listed elsewhere or left out. Values without a mark were called inactive.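 How the source made its calls: active means inhibition averaging 50% or more, tested at 20 µM; inactive means the rest.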
# System: diaphorase (Clostridium kluyveri)
# Assay: diaphorase inhibitors and chemical oxidizers, confirmation, counter-screen for P. falciparum G6PD inhibitor project, biochemical, fluorescence intensity, 30 µM NADPH (AID 504863);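 further: 0% = DMSO with enzyme and 100% = DMSO wells lacking diaphorase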
# Conditions: Diaphorase/resazurin coupled assay, resorufin fluorescence, at 20 µM, hits give high values
smiles,measurement,value
O=C1NC(=O)N(c2ccccc2)C(=O)/C1=C/c1ccc([N+](=O)[O-])s1,inhibition,20.5%
